Measurements taken from PubChem BioAssay (NCI).
The panel holds about 79,000 compounds, 15% with a hit somewhere; the sample as a whole holds those more often. Rule as the data show it: active = growth inhibition above about 70%; inactive = the rest.

Experiments:
[1] = NCI Yeast Anticancer Drug Screen. Data for the rad50 strain (AID 155);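 also: 0% = growth of vehicle-only cultures of the same strain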; details: S. cerevisiae rad50 strain growth inhibition; at 50.0 µM; hits give high values
Outline: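 Growth of the mutant yeast was measured after compound exposure and referenced to vehicle-treated cultures.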

[2] = NCI Yeast Anticancer Drug Screen. Data for the mec2-1 strain (AID 157); details: S. cerevisiae mec2-1 strain, at 50.0 µM, hits give high values
Outline: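 Mutant yeast (mec2-1) grown with compound; growth inhibition relative to vehicle control reported.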

[3] = NCI Yeast Anticancer Drug Screen. Data for the sgs1 mgt1 strain (AID 161);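 also: 0% = growth of cultures given vehicle only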; details: S. cerevisiae sgs1 mgt1 strain, at 50.0 µM, hits give high values
Outline: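 Compounds are added to genetically altered yeast, and growth is compared with cultures given vehicle alone to give percent inhibition.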

[4] = NCI Yeast Anticancer Drug Screen. Data for the cln2 rad14 strain (AID 165);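 also: 0% = growth equal to vehicle treated cultures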; details: S. cerevisiae cln2 rad14 strain, at 50.0 µM, hits give high values
Outline: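 Readout is yeast growth inhibition versus vehicle-treated controls, using a strain with cln2 and rad14 alterations exposed to compound.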

[5] = NCI Yeast Anticancer Drug Screen. Data for the bub3 strain (AID 167); details: S. cerevisiae bub3 mutant strain, at 50.0 µM, hits give high values
Outline: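 Whole-cell yeast assay. The mutant strain was incubated with compounds, and growth inhibition was determined by comparison with vehicle-treated cells.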

[6] = NCI Yeast Anticancer Drug Screen. Data for the mlh1 rad18 strain (AID 175); details: S. cerevisiae mlh1 rad18 strain growth inhibition; at 50.0 µM; hits give high values
Outline: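 Genetically defined yeast (DNA repair-deficient) exposed to compounds; growth inhibition determined relative to vehicle.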

Measured: growth inhibition

O=C([O-])C(=O)[O-].[Co+3].[NH2-].[NH2-].[NH2-].[NH2-].[O-][Cl+3]([O-])([O-])O
inactive: [1] 18.5% | [2] 21.9% | [3] 13.2% | [4] 15.7% | [5] 18.1% | [6] 36.8%

CC(C)OP(=O)(NC(=S)c1ccccc1)OC(C)C
inactive: [1] 19.1% | [2] 21% | [3] 36.4% | [4] 11.4% | [5] 13.8% | [6] 13.9%

CCOC(=O)/C=C/CP(=O)(OCC)OCC
inactive: [1] 7.9% | [2] -11.5% | [3] 15.2% | [4] 11.3% | [5] 9.55% | [6] 18.2%

CCCc1c(C#N)c(S)[nH]c(=S)c1C#N
inactive: [1] 33.4% | [2] 20.4% | [3] 13.6% | [4] -5.65% | [5] 4.55% | [6] 16.2%

O=C1CN=C(c2ccccc2)c2cc(Cl)ccc2N1
inactive: [1] -4.7% | [2] 11.9% | [3] 3.35% | [4] 16.1% | [5] 8.55% | [6] 32.2%

CN1CCCC(O)(C(=O)c2ccccc2)C1 (stereo not given)
inactive: [1] 4.15% | [2] -15.2% | [3] 0.7% | [4] -16% | [5] -9.35% | [6] 12.9%

C(=C\C1CC2CCCN2O1)/c1ccccc1 (stereo not given)
inactive: [1] 39.9% | [2] -20.5% | [3] 15.2% | [4] -23.4% | [5] 2.45% | [6] 11.2%

CC(=O)Nc1ccc(Cl)cc1
inactive: [1] -20.4% | [2] -7.15% | [3] -18.1% | [4] 1.7% | [5] 9.45% | [6] -1.9%

Oc1ccccc1/C=N/Sc1ccccc1.Oc1ccccc1/C=N/Sc1ccccc1.[Ni+2]
inactive: [1] 3.2% | [2] -0.85% | [3] 30.6% | [4] -6.6% | [5] 12.7% | [6] 36%

NCCN.O=C([O-])[O-].O=C([O-])[O-].[Co+3].[K+]
inactive: [1] 1.5% | [2] 4.6% | [3] 5.2% | [4] 13.2% | [5] -8.9% | [6] -5.55%

COc1cc2c(c3oc4cccc(O)c4c(=O)c13)[C@@H]1C=CO[C@@H]1O2
inactive: [1] -11.6% | [2] -15.2% | [3] -7.05% | [4] 26.1% | [5] -8.7% | [6] -8.9%

NC(=O)Nc1ccc([As]=O)cc1 (stereo not given)
inactive: [1] 8% | [2] -5.7% | [3] -1.3% | [4] 11.5% | [5] -15.2% | [6] 2.65%

c1ccc(CCN2CCCCC2)nc1
inactive: [1] 2.55% | [2] -1.8% | [3] -0.15% | [4] -1.1% | [5] 13.3% | [6] -0.85%

Nc1cccc2ccccc12
inactive: [1] 17.1% | [2] -9.95% | [3] 6.65% | [4] -28.9% | [5] 19.2% | [6] 4.4%

CN(C)C1OCC(C)(C)CO1
inactive: [1] -13.9% | [2] -34.7% | [3] -5.55% | [4] 12.3% | [5] -18% | [6] -7.1%

CCCCN1C(=O)CC(=O)N(c2ccccc2)C1=O
inactive: [1] -8.55% | [2] -28% | [3] -3.8% | [4] 14.3% | [5] -14.4% | [6] -4.35%

N#Cc1ccc([N+](=O)[O-])cc1
inactive: [1] -1.15% | [2] 9.25% | [3] 1.7% | [4] 1.2% | [5] -43.8% | [6] -43.9%

CCOP(=O)(O)CP(=O)(O)OCC.CCOP(=O)(O)CP(=O)(O)OCC.[Cr]
inactive: [1] -61.8% | [2] -11.4% | [3] -32.2% | [4] -40.5% | [5] 2.7% | [6] -27.2%

CCOC(=O)CN(Cc1ccccc1)Cc1c(C(=O)c2ccccc2)c2ccccc2n1C(=O)c1ccccc1
inactive: [1] 3.75% | [2] -11.8% | [3] -10.9% | [4] -75.2% | [5] -16.6% | [6] -18.6%

CN1CCN(C)C1=Nc1ccccc1/C=C/C=C1C(=O)N(C)C(=O)N(C)C1=O
inactive: [1] 2.7% | [2] 8.5% | [3] 12.8% | [4] 12.2% | [5] -1.2% | [6] 14.8%
